# Measured values reported in PubChem BioAssay (EPA / NIEHS).
# Where “and” joins values, the source holds several entries; their conditions need not be identical. Identical values can stand only once. Inconclusive results are not listed. Calls of active or inactive are those of the source. Rule for the calls, unless noted: active = hit-call score of the fitted dose curve at least 0.9, where 1 is the maximum; inconclusive = response in the unintended direction; inactive = score below 0.9.
# Key:
# [1] = target: human CYP2D6, CYP2D6 (gene 1565) (UniProt P10635); assay: NVS_ADME_hCYP2D6: NovaScreen (NVS) CYP450-related Enzyme Activity (ADME) Assay for human CYP2D6 (AID 2283107)
# Procedure, shortened: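 Biochemical fluorescence assay, insect-cell-derived enzyme. Read at 1 h; inhibition taken from loss of signal against acetonitrile. Screened at 10 uM in duplicate, with concentration series for actives.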
# [2] = target: human CYP2C9, CYP2C9 (gene 1559) (UniProt P11712); assay: NVS_ADME_hCYP2C9: NovaScreen (NVS) CYP450-related Enzyme Activity (ADME) Assay for human CYP2C9 (AID 2283108)
# Procedure, shortened: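 Recombinant human CYP2C9 expressed in SF9 cells, fluorogenic substrate, fluorescence read 0.75 h after dosing. Chemicals first run in duplicate at 10 uM, with actives followed in concentration series; loss of signal versus acetonitrile baseline.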
# [3] = target: Cytochrome P450 3A4 (Homo sapiens) (UniProt P08684); assay: NVS_ADME_hCYP3A4: NovaScreen (NVS) CYP450-related Enzyme Activity (ADME) Assay for human CYP3A4 (AID 2283110)
# Procedure, shortened: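 Recombinant CYP3A4 from insect cells, fluorescence enzyme read-out, 0.33 h after chemical addition. Acetonitrile = negative control/baseline. Primary HTS: 10 uM in duplicate; actives re-tested in concentration series.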
# [4] = target: Cytochrome P450 2C19 (Homo sapiens) (UniProt P33261); assay: NVS_ADME_hCYP2C19: NovaScreen (NVS) CYP450-related Enzyme Activity (ADME) Assay for human CYP2C19 (AID 2283113);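 for AC50: potency for inhibition seen as loss of fluorescent signal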
# Procedure, shortened: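 Biochemical CYP2C19 inhibition screen: insect-cell recombinant protein plus fluorescent substrate, 1 h, fluorescence intensity. Acetonitrile defined baseline activity. Single 10 uM concentration in duplicate, with concentration-response follow-up for actives.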
# [5] = target: human Caspase 5 (CASP5), CASP5 (gene 838) (UniProt P51878); assay: NVS_ENZ_hCASP5: NovaScreen (NVS) Enzymatic Assay for human Caspase 5 (CASP5) (AID 2283137)
# Procedure, shortened: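 Caspase 5 enzyme activity, detected as fluorescence signal loss, is measured in a biochemical format using E. coli-expressed protein. Reading occurs 2 hours post-dosing. Screening runs at 25 uM, with confirmed actives titrated to 50 uM maximum.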
# [6] = target: human Caspase 4 (CASP4), CASP4 (gene 837) (UniProt P49662); assay: NVS_ENZ_hCASP4: NovaScreen (NVS) Enzymatic Assay for human Caspase 4 (CASP4) (AID 2283143)
# Procedure, shortened: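 Compounds were first tested in duplicate at 25 uM, and hits were titrated singly to a 50 uM maximum. Recombinant protease from E. coli was read by fluorescence 2 h post-dose, and activity loss was fitted against the DMSO baseline.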
# [7] = target: human CYP1A2, CYP1A2 (gene 1544) (UniProt P05177); assay: NVS_ADME_hCYP1A2: NovaScreen (NVS) CYP450-related Enzyme Activity (ADME) Assay for human CYP1A2 (AID 2283102);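 note: potency for inhibition since loss of fluorescence marks reduced CYP1A2 activity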
# Procedure, shortened: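 Inhibition scored as decrease in fluorescent product versus acetonitrile negative control. Enzyme: insect-cell recombinant human CYP1A2, substrate-specific, cell-free. Reading at 0.5 h; 10 uM duplicate initial screen with positive and negative controls on every plate.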
# CDK2 (gene 1017) = CDK2 (gene 1017) (UniProt P24941); assay: NVS_ENZ_hCDK2: NovaScreen (NVS) Enzymatic Assay for human Cyclin-Cependent Kinase 2 (CDK2) (AID 2283144)
# Procedure, shortened: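 Compounds screened in duplicate at 25 uM, then in singleton concentration-response to a maximum of 50 uM, against recombinant CDK2; kinase activity read 1 hr after dosing by fluorescence with mobility-shift separation of substrate and product.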
# [8] = target: human Beta-secretase (BACE), BACE1 (gene 23621) (UniProt P56817); assay: NVS_ENZ_hBACE: NovaScreen (NVS) Enzymatic Assay for human Beta-secretase (BACE) (AID 2283140);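 note: hits are inhibitors that reduce fluorescent substrate signal versus DMSO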
# Procedure, shortened: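 Enzyme activity of SF9-produced BACE1 is measured cell-free by fluorescence, 1 hour post dosing, normalised to DMSO. Screening used 25 uM in duplicate, with concentration-response follow-up for actives.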
# [9] = target: human AKT serine/threonine Kinase 1 (AKT1), AKT1 (gene 207) (UniProt P31749); assay: NVS_ENZ_hAKT1: NovaScreen (NVS) Enzymatic Assay for human AKT serine/threonine Kinase 1 (AKT1) (AID 2283138)
# Procedure, shortened: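 A biochemical assay with recombinant enzyme and specific substrate, read by fluorescence intensity with mobility-shift separation 1 hour after dosing. Actives from 25 uM duplicate screening were titrated up to 50 uM against DMSO baseline.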
# Caspase-3 (Homo sapiens) = Caspase-3 (Homo sapiens) (UniProt P42574); assay: NVS_ENZ_hCASP3: NovaScreen (NVS) Enzymatic Assay for human Caspase 3 (CASP3) (AID 2283139)
# Procedure, shortened: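 Single-concentration screening at 25 uM in duplicate, with concentration-response follow-up to a 50 uM maximum for chemicals passing the threshold. Caspase-3 (human, E. coli-expressed) activity was read as substrate fluorescence after 1 h, with loss of signal relative to DMSO.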
# [10] = target: human Caspase 8 (CASP8), CASP8 (gene 841) (UniProt Q14790); assay: NVS_ENZ_hCASP8: NovaScreen (NVS) Enzymatic Assay for human Caspase 8 (CASP8) (AID 2283146)
# Procedure, shortened: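 The primary screen tested compounds in duplicate at a single 25 uM concentration, with actives followed up in concentration series. Activity of recombinant (E. coli) protease was measured by fluorescence 1 h post-dose, as signal loss against DMSO.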
# rat CYP3A1, gene 25642 = assay: NVS_ADME_rCYP3A1: NovaScreen (NVS) CYP450-related Enzyme Activity (ADME) Assay for rat CYP3A1 (AID 2283126)
# Procedure, shortened: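 Compounds went first at 10 uM duplicate, then to series with 20 uM maximum. Fluorescence from substrate turnover by the recombinant enzyme was measured 0.5 h post-dosing, inhibition scored against acetonitrile vehicle.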
# [11] = target: rat CYP3A2, Cyp3a2 (gene 266682) (UniProt P05183); assay: NVS_ADME_rCYP3A2: NovaScreen (NVS) CYP450-related Enzyme Activity (ADME) Assay for rat CYP3A2 (AID 2283128)
# Procedure, shortened: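 Fluorescence readout of extracted rat CYP3A2 activity 0.5 h post-dose, acetonitrile as negative control. Single-point testing in duplicate at 10 uM, followed by concentration series to a 20 uM maximum for actives.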
# [12] = target: human Acid Phosphatase 1 (ACP1), ACP1 (gene 52) (UniProt P24666); assay: NVS_ENZ_hACP1: NovaScreen (NVS) Enzymatic Assay for human Acid Phosphatase 1 (ACP1) (AID 2283136)
# Procedure, shortened: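 Cell-free fluorescence read-out of phosphatase activity, substrate and product separated by mobility shift, taken 1.5 h after compound addition; protein produced in Sf9. Single 25 uM duplicate screen, followed by concentration series for actives, scored as signal loss relative to DMSO.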
# [13] = target: rat CYP2A1, Cyp2a1 (gene 24894) (UniProt P11711); assay: NVS_ADME_rCYP2A1: NovaScreen (NVS) CYP450-related Enzyme Activity (ADME) Assay for rat CYP2A1 (AID 2283114; active = hit-call score of the fitted dose curve at least 0.9, where 1 is the maximum; inactive = score below 0.9)
# Procedure, shortened: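 Cell-free fluorescence enzyme-activity read on recombinant rat CYP2A1, taken 0.75 h post-dosing. Compounds were screened in duplicate at 10 uM, then hits tested in concentration series (max 20 uM); inhibition scored relative to acetonitrile baseline.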
# [14] = target: rat CYP2A2, Cyp2a2 (gene 24895) (UniProt P15149); assay: NVS_ADME_rCYP2A2: NovaScreen (NVS) CYP450-related Enzyme Activity (ADME) Assay for rat CYP2A2 (AID 2283116)
# Procedure, shortened: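 Compounds first tested in duplicate at 10 uM, then in singleton concentration series up to 20 uM when over threshold. Activity of the recombinant enzyme read by fluorescence at 0.2 h, normalised to acetonitrile vehicle.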
# [15] = target: rat CYP2C11, Cyp2c11 (gene 29277) (UniProt P08683); assay: NVS_ADME_rCYP2C11: NovaScreen (NVS) CYP450-related Enzyme Activity (ADME) Assay for rat CYP2C11 (AID 2283118)
# Procedure, shortened: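 Screened first at 10 uM in duplicate, hits followed by concentration-response. Recombinant rat enzyme activity monitored by fluorescence 0.33 h post-dosing, normalised to acetonitrile negative control.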
# [16] = target: rat CYP2C13, Cyp2c13 (gene 171521) (UniProt P20814); assay: NVS_ADME_rCYP2C13: NovaScreen (NVS) CYP450-related Enzyme Activity (ADME) Assay for rat CYP2C13 (AID 2283121)
# Procedure, shortened: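 Inhibition is read as decreased fluorescent product formation, referenced to acetonitrile vehicle. Cell-free recombinant rat Cyp2c13 reaction ran 0.75 hour; compounds first at 10 uM in duplicate, then concentration series for actives.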
# Sequence of human Caspase 8 (CASP8), CASP8 (gene 841) (Q14790 whole entry, looked up): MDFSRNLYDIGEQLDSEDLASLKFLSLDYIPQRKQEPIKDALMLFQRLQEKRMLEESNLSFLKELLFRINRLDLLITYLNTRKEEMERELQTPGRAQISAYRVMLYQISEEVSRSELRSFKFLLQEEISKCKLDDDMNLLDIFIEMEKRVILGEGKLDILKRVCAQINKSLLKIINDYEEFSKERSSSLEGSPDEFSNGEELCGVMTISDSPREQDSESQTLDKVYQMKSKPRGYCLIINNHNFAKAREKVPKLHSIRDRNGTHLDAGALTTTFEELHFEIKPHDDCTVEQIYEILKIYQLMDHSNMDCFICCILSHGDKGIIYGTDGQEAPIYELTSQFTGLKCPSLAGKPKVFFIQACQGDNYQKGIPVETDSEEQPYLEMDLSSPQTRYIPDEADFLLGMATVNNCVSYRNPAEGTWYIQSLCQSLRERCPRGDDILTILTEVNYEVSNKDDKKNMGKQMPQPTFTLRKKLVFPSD
# Sequence of human AKT serine/threonine Kinase 1 (AKT1), AKT1 (gene 207) (P31749 whole entry, looked up): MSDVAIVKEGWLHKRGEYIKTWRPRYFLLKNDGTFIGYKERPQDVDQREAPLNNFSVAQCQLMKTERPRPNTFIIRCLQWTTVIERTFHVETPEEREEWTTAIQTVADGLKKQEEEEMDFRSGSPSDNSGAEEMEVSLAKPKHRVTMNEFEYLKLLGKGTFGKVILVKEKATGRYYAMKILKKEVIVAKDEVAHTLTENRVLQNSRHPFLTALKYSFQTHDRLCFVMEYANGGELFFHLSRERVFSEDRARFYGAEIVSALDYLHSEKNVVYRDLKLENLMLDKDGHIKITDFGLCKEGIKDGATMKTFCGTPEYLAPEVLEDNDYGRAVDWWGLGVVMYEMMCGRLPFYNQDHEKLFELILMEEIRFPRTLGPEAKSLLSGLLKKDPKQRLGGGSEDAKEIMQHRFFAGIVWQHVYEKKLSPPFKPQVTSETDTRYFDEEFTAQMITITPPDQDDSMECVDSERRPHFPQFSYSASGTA
# Sequence of human CYP2C9, CYP2C9 (gene 1559) (P11712 whole entry, looked up): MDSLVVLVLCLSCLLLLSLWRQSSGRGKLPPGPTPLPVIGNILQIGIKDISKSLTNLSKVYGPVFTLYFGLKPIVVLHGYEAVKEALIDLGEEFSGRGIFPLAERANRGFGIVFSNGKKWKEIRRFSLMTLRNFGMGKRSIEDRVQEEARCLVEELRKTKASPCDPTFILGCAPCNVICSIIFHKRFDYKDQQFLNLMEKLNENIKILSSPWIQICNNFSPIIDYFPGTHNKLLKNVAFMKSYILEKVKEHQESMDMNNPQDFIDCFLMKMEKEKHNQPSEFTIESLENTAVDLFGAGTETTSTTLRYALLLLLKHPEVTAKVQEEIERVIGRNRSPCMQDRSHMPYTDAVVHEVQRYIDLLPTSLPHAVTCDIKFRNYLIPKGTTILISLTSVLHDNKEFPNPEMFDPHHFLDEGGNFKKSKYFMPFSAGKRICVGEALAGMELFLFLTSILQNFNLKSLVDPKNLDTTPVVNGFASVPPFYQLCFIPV
# Sequence of human Beta-secretase (BACE), BACE1 (gene 23621) (P56817 whole entry, looked up): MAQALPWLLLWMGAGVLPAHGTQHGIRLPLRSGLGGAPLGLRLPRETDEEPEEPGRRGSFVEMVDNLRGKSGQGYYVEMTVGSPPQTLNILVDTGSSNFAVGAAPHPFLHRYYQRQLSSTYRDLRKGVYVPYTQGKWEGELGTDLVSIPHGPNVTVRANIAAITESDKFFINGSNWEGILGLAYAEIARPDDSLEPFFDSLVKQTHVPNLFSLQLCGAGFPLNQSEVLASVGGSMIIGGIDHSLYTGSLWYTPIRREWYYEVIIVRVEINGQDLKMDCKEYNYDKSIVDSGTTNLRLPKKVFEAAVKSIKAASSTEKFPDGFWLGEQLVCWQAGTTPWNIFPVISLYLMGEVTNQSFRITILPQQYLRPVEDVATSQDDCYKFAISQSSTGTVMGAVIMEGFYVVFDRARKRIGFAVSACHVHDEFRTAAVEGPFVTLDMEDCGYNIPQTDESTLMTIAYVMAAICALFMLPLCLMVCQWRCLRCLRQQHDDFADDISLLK
# Sequence of human CYP1A2, CYP1A2 (gene 1544) (P05177 whole entry, looked up): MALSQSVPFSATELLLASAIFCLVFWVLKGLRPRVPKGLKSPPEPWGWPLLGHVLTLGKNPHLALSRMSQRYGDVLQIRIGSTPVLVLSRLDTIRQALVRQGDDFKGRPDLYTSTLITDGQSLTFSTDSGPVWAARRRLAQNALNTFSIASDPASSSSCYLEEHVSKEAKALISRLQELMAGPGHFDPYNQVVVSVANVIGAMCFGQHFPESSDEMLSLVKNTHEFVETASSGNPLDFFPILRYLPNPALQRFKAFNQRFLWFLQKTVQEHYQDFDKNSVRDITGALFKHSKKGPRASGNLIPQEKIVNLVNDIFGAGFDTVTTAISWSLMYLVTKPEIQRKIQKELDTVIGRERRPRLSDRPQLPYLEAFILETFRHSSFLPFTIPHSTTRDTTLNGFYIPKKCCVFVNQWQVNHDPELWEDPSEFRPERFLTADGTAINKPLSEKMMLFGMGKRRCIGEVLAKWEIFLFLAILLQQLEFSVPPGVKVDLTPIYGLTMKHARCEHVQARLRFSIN
# Sequence of rat CYP3A2, Cyp3a2 (gene 266682) (P05183 whole entry, looked up): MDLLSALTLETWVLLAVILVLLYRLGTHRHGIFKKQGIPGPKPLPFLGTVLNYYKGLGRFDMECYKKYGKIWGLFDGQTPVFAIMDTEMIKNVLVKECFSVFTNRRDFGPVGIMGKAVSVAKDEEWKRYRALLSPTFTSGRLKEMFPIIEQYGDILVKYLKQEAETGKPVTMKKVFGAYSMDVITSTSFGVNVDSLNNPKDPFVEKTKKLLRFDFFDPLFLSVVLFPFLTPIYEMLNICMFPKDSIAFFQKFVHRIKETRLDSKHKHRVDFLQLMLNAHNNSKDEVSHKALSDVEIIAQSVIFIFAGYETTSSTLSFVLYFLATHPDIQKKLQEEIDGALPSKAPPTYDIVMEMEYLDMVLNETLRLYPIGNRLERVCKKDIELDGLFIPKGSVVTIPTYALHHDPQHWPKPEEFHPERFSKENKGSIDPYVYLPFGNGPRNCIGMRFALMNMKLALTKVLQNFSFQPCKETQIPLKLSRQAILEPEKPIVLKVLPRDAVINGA
# Sequence of Cytochrome P450 3A4 (Homo sapiens) (P08684 whole entry, looked up): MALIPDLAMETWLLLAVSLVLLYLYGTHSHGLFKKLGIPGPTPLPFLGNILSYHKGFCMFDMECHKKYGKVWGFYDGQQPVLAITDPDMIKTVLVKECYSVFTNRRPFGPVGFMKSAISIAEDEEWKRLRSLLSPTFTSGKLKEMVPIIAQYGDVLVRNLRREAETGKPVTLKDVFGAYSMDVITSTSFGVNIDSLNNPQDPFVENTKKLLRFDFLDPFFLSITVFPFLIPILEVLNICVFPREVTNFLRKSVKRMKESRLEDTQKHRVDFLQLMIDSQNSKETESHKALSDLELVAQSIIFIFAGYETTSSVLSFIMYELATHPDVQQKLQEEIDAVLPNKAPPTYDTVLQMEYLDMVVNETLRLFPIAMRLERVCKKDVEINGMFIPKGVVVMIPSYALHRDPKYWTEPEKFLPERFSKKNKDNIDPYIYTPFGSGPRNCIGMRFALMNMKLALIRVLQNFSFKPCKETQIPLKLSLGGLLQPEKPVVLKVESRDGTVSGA
# Sequence of human Caspase 5 (CASP5), CASP5 (gene 838) (P51878 whole entry, looked up): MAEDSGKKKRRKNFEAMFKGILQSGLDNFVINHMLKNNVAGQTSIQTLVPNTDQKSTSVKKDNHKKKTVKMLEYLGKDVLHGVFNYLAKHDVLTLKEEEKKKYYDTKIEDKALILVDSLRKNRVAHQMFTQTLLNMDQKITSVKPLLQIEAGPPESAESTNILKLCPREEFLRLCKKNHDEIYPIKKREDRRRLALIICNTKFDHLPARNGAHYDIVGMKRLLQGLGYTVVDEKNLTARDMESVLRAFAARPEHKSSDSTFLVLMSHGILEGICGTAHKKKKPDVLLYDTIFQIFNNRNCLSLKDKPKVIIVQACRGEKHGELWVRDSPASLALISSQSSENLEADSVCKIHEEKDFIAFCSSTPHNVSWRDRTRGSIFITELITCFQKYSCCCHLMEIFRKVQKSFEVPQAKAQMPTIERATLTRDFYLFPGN
# Sequence of human CYP2D6, CYP2D6 (gene 1565) (P10635 whole entry, looked up): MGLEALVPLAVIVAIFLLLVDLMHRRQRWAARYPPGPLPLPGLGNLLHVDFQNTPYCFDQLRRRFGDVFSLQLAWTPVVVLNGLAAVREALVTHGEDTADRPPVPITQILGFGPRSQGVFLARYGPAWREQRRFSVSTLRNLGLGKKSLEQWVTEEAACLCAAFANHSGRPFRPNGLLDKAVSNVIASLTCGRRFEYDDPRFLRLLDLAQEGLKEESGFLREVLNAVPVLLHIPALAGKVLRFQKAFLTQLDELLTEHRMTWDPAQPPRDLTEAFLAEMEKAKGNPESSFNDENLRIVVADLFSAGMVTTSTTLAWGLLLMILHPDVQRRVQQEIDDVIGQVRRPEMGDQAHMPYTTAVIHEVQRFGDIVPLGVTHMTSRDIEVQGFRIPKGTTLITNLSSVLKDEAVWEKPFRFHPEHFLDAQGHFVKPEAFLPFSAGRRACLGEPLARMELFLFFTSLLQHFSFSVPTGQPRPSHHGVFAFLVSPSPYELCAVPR
# Sequence of rat CYP2C13, Cyp2c13 (gene 171521) (P20814 whole entry, looked up): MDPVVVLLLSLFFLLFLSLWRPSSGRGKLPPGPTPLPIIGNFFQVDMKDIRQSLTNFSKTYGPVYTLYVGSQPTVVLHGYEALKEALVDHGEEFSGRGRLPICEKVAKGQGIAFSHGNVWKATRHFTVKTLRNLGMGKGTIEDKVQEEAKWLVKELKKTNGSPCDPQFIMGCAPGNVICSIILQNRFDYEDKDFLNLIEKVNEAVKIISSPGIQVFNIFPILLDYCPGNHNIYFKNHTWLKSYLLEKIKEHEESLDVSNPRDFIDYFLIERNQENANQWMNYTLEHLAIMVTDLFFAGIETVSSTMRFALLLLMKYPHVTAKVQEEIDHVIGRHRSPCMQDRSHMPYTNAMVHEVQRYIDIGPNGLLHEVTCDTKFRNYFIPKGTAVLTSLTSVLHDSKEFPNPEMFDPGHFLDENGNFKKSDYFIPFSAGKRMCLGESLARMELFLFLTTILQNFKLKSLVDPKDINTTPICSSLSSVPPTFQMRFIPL
structure (smiles),measurement,setting,value
CCN(Cc1cccnc1)C(=O)c1cccc(Cl)c1[C@]1(C)C(=O)N(Cc2ccc(OC)cc2OC)c2ccc(Cl)cc21,outcome,[1],inactive
same,AC50,[2],2.28 µM (active)
same,AC50,[3],3.58 µM (active)
same,AC50,[4],1.01 µM (active)
same,outcome,[5],inactive
same,outcome,[6],inactive
c1ccc(C[n+]2cccc3ccccc32)cc1,AC50,[1],7.84 µM (active)
same,AC50,[4],4.78 µM (active)
Clc1cc(Cl)c2c(c1)N=C1CCCCCN1C2,AC50,[7],2.34 µM (active)
same,AC50,[1],2.71 µM (active)
same,outcome,CDK2 (gene 1017),inactive
CN(C)c1ccc(C(=C2C=CC(=[N+](C)C)C=C2)c2ccc(N(C)C)cc2)cc1,AC50,[7],6.67 µM (active)
same,AC50,[1],2.86 µM (active)
same,AC50,[4],3.32 µM (active)
same,AC50,[8],14 µM (active)
CC(C)(O)c1ccc(CNC(=O)c2cccnc2Oc2ccc3nonc3c2)cc1,AC50,[2],13 µM (active)
same,AC50,[4],10.9 µM (active)
same,outcome,[9],inactive
O=C(OCCCCCCOC(=O)c1ccccc1)c1ccccc1,AC50,[7],5.42 µM (active)
CC[C@H](NC(=O)c1cc(F)ccc1NS(=O)(=O)c1cccc2cccnc12)c1ccccc1,outcome,[3],inactive
same,outcome,[5],inactive
CCN(Cc1cccc(S(=O)(=O)O)c1)c1ccc(C(=C2C=CC(=[N+](CC)Cc3cccc(S(=O)(=O)O)c3)C=C2)c2ccccc2S(=O)(=O)[O-])cc1,AC50,[2],4.22 µM (active)
same,AC50,[5],5.36 µM (active)
same,outcome,Caspase-3 (Homo sapiens),inactive
same,AC50,[8],14.8 µM (active)
same,AC50,[6],4.96 µM (active)
same,outcome,[10],inactive
CC(=O)N1CCN(c2ccc(OC[C@H]3CO[C@](Cn4ccnc4)(c4ccc(Cl)cc4Cl)O3)cc2)CC1,outcome,[8],inactive
COc1cc(C(=O)NC2CCN(C)CC2)ccc1Nc1ncc2c(n1)N(C1CCCC1)CC(F)(F)C(=O)N2C,AC50,[2],6.56 µM (active)
same,AC50,[4],7.11 µM (active)
same,outcome,[8],inactive
same,outcome,CDK2 (gene 1017),inactive
O=C(O)c1ccccc1-n1cc(C(=O)O)c(=O)c2cc(Nc3c(F)cc(F)cc3Cl)c(Cl)cc21,AC50,[8],5.43 µM (active)
NC(=O)c1nc(-c2cccc(-c3cc(F)ccc3OCC(F)(F)C(F)(F)F)c2)n[nH]1,outcome,[8],inactive
CN(C[C@@H](CC[N+]12CCC(C3CCCCC3)(CC1)CC2)c1ccc(Cl)c(Cl)c1)C(=O)c1cc(C(F)(F)F)cc(C(F)(F)F)c1,AC50,[2],7.68 µM (active)
same,AC50,[8],29.9 µM (active)
O=c1c(-c2ccc(O)cc2)coc2cc(O)cc(O)c12,AC50,"rat CYP3A1, gene 25642",8.92 µM (active) and 5.71 µM (active)
same,AC50,[11],995 nM (active) and 815 nM (active) and 5.56 µM (active)
CC(C)(C)c1csc(-c2cc3cc(OCc4ccccc4CC(=O)O)ccc3o2)n1,AC50,[8],17.1 µM (active)
CO[C@H]1/C=C/O[C@@]2(C)Oc3c(C)c(O)c4c(O)c(c(/C=N/N5CCN(C)CC5)c(O)c4c3C2=O)NC(=O)/C(C)=C\C=C\[C@H](C)[C@H](O)[C@@H](C)[C@@H](O)[C@@H](C)[C@H](OC(C)=O)[C@@H]1C,AC50,[4],10.7 µM (active)
same,AC50,[9],25.1 µM (active)
same,outcome,[8],inactive
same,AC50,[10],6.48 µM (active)
Cc1oc2c(NC(=O)c3c(Cl)cccc3Cl)cccc2c1C(C)(C)O,AC50,[3],7.44 µM (active)
O=C1CCC(C2CCCCC2)CC1,outcome,[4],inactive
CC(C)(C)c1cc(/C=C2\SC(N)=NC2=O)cc(C(C)(C)C)c1O,AC50,[4],1.16 µM (active)
Oc1ccc2ccccc2c1,outcome,CDK2 (gene 1017),inactive
O=CCCCC=O,AC50,[9],25 µM (active)
CCCCCCCCOc1ccc(C(=O)c2ccccc2)c(O)c1,outcome,[10],inactive
c1ccc2ccccc2c1,outcome,[12],inactive
same,outcome,[9],inactive
same,outcome,CDK2 (gene 1017),inactive
Cc1ccc(C(C)C)cc1,outcome,[8],inactive
OCCO,outcome,[8],inactive
O=C(O)Cc1cc(I)c(Oc2ccc(O)c(I)c2)c(I)c1,outcome,[4],inactive
same,outcome,[8],inactive
CC/C(=C(/CC)c1ccc(O)cc1)c1ccc(O)cc1,AC50,[13],8.99 µM (active)
same,AC50,[14],10.2 µM (active)
same,AC50,[15],1.95 µM (active) and 7.02 µM (active)
same,AC50,[16],1.08 µM (active) and 3.79 µM (active)
same,outcome,[12],inactive
same,outcome,[9],inactive
same,outcome,[10],inactive
CN1C(=O)N(c2ccccc2Br)Cc2cnc(Nc3ccc4c(c3)OCC(CO)O4)nc21 (centres undefined),AC50,[5],12.5 µM (active)
same,AC50,CDK2 (gene 1017),11.7 µM (active)
C[C@]12CC[C@@H]3c4ccc(O)cc4CC[C@H]3[C@@H]1CC[C@H]2O,AC50,[4],0.649 µM (active)
Cc1cccc2ccccc12,outcome,[4],inactive
O=C(Nc1ccc(Cl)cc1)Nc1ccc(Cl)c(Cl)c1,AC50,[4],10 µM (active)
same,AC50,[8],16.3 µM (active)
